Source: PubChem (National Center for Advancing Translational Sciences (NCATS))
Pf Dd2 growth: qHTS Primary assay for Inhibitors of Plasmodium falciparum Dd2 growth in vitro; P. falciparum Dd2 growth, SYBR Green, 72 h; Potency, µM (doses to about 28.9 µM), for inactives: at the highest dose activity, negative = inhibition, hits mostly inhibitors; actives 4.3% (n = 120,000); AID 1347417, 2020; active = well fitted inhibition curve with a large enough effect;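 note: plate controls were DMSO vehicle for no effect and reference drug for full effect; nearly all actives have a fitted effect of over 65% in size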
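Readout: SYBR Green fluorescence, 485 nm excitation, 535 nm emission, after ~16 h lysis at 37C. Before that, Dd2-infected red cells (2.5% hematocrit) grew 72 h with compound, 29 uM top final concentration.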
Starred values were filed as active, the others as inactive; i = inactive; [ ] = remark or other dose. The entries come from a sample that favours hits as a whole. Potency is the fitted concentration of half-maximal effect.

SMILES | Pf Dd2 growth
COCCN1C(=O)CCC2(C(=O)NCCCN3CCCC3)CCCC=C12 (stereo not drawn) | -9%
CCOC(=O)C1(Cc2ccccc2F)CCCN(C(=O)c2cnn(CC)c2)C1 (stereo not drawn) | 3%
COc1ccc(CCc2nnc3n2CCCC3)cc1 | i
O=C(COc1ccc(F)cc1)N1CCC2(CC1)CC(OCC1CC1)CCO2 (stereo not drawn) | i
O=C(C1CCCCC1)N1CCCC2(CC(c3cccnc3)=NO2)C1 (stereo not drawn) | 15%
CCCCc1ccc(NC(=O)N2CCCC2c2nncn2C2CCCC2)cc1 (stereo not drawn) | -23%
CN(C)c1nc2c(c(=O)[nH]1)CCN(Cc1ccc(F)cc1)CC2 | 53%[5.79 µM]
CC(C)CCN1C(=O)CC[C@]2(C(=O)N3CCOCC3)CCCC[C@@H]12 | -19%
Cc1cnc(CCNC(=O)COc2ccccc2)n1C1CCC1 | 3.2µM*
COc1ccccc1CCN1CCC(CN(C)C(=O)CCc2ccccc2Cl)CC1 | 8.9µM*
Cc1ccc(C(=O)N2CCC3(CC2)C(=O)Nc2ccccc23)cc1 | 47%
Cc1noc(C)c1C(=O)N1CCC2(CC1)CC(NC(=O)NC(C)C)c1ccccc12 (stereo not drawn) | 1%
COCCN1C(=O)[C@@H]2C[C@@H](CN2Cc2ccc(C#N)cc2)Oc2ccccc21 | -11%[44.1 µM]
CN1CCC(Cc2nc(CC3C=CS(=O)(=O)C3)n(CCO)n2)CC1 (stereo not drawn) | -11%
Cc1ccc(CN2CCC[C@H]2c2nc(-c3ccc(OC4CCCCC4)nc3)no2)cc1 | -13%[44.1 µM]
COc1ccc(C(=O)N2CCCn3nc(C)c(-c4ccccc4-c4ccccc4)c32)cn1 | i
CCOC(=O)C1CCCN(S(=O)(=O)c2cc(Br)cc3c2N(C(C)=O)CC3)C1 (stereo not drawn) | 21%
Cc1cc(C)cc(NC(=O)CN2C(=O)c3ccccc3Sc3ccc(C(=O)N4CCOCC4)cc32)c1 | 2%
O=C(c1cccc(Cl)c1)N1CCC2(CC1)CCN(Cc1cccs1)c1ccccc1O2 | 7.9µM*
O=C(C1CCN(C(=O)N2CC3CC(C2)[C@H]2CCCC(=O)N2C3)CC1)N1CC=C(c2ccccc2)CC1 (stereo partly drawn) | i
Cc1cc(C)cc(N2C(=O)CSC23C(=O)N(CC(N)=O)c2ccccc23)c1 (stereo not drawn) | -13%
Cc1ccc(-c2ccc3nnc(CNC(=O)c4cccc(N(C)C)c4)n3n2)cc1 | i
NC(=O)CNC(=O)[C@@]1(O)C[C@@H](O)[C@H](O)[C@@H](NC(=O)Nc2ccc(OC(F)(F)F)cc2)C1 | -14%
CCCCC(=O)N1CCC2(CC1)Nc1ccccc1NC2=O | -4%
COc1ccc(NC(=O)Cn2c(=O)n(-c3ccccc3)c(=O)c3c4c(sc32)CCCC4)c(OC)c1 | 26%
SMILES | Pf Dd2 growth
CCCOCc1cc(CN2CCN(c3cccc(Cl)c3)CC2)c(O)c2ncccc12 | 3.2µM*
COc1ccc(CCNC(=O)c2cc3cn(C(C)C)cc3s2)cc1OC | 8.9µM*
O=C(c1ccc(OC2CCN(C(=O)c3ccc(F)cc3)CC2)nc1)N1CCOCC1 | 10%
O=c1[nH]c(C2CCCN(CC3CC3)C2)nn1-c1ccccc1 (stereo not drawn) | i
COc1ccc(-c2ccc(C(=O)N[C@H]3CCOC[C@H]3C3CCOCC3)o2)cc1 | -19%
O=c1[nH]c(N2CCOCC2)nc2c1CCN(Cc1cc(F)cc(F)c1)CC2 | -2%[5.79 µM]
Cc1nc(-c2c3n(c(=O)n(CC(=O)Nc4ccccc4F)c2=O)CCCC3)no1 | 10%
COc1cccc(CC(=O)N2CCc3nn(C)c(=O)n3CC2)c1 | 15%
CC(=O)N1CCCC2(C1)CN(C)c1ccc(C(=O)NCCc3ccccc3)cc12 (stereo not drawn) | 13%[44.1 µM]
Cc1ccc(C(=O)N2CCC(n3cc(-c4nc(C)no4)nn3)CC2)cc1 | 32%
O=C(CSc1ccccn1)N[C@@H]1CCOC[C@H]1OCc1cscn1 | i
COc1ccc(-c2onc(C)c2C(=O)N(C)Cc2cc(OC)c(OC)c(OC)c2)cc1 | 10µM*
O=C(O)C1(Oc2ccc3ccccc3c2)CCN(c2ncnc3nc[nH]c23)CC1 | -12%
Cc1cnc(NC(=O)c2ccc3c(c2)OCCN(Cc2ncccn2)C3)s1 | i
COc1ccc(-c2cc(C(F)(F)F)nc(SCCC(=O)Nc3ccccc3F)n2)cc1 | 28%
CC1=Nc2cc(C(=O)NC3CCCC3)ccc2Sc2ccc(Br)cc21 | 7.9µM*
CC1=C[C@@H](CNC(=O)C2CC2)[C@H](C(C)C)C[C@H]1CC(=O)N1CCOCC1 | i
O=C(NC1CCN(Cc2ccccc2)CC1)c1cc2c(s1)CN(C1CCCC1)C2 | 7.1µM*
COc1ccc(OC)c(CN2CCN(Cc3ccccc3F)C(CCO)C2)c1 (stereo not drawn) | i
COC(=O)c1c(NC(=O)COc2cc(C)c(Cl)c(C)c2)sc2c1CCCC2 | 3%
O=[N+]([O-])c1ccc(O)c(-c2ccnc3cc(-c4ccccc4)nn23)c1 | 10µM*
CCCC1=Nc2cc(C(=O)NCc3ccccc3)ccc2Sc2ccccc21 | 11µM*
Cc1cccc(C(=O)N2CCN(C(=O)c3nnn4c3COC(c3ccccc3)C4)CC2)c1 (stereo not drawn) | 0%
COc1ccc(CN(C(=O)Nc2ccc(C)c(F)c2)C2CCN(C(C)=O)CC2)cc1 | 7%
COCCNC(=O)CN1CCCc2nc(C3CC3)ncc2C1=O | 19%
SMILES | Pf Dd2 growth
COC(=O)c1cc2sc(C)cc2n1Cc1ccccc1 | -7%
COc1ccc2[nH]cc(CCN=C(NC(=O)c3cccc(Cl)c3)Nc3nc(C)cc(C)n3)c2c1 | 8.9µM*
C=CCn1cc2c3c(cccc31)[C@H](CC(C)C)N[C@H](C(=O)NC1CCC1)C2 | 13µM*
O=C(c1ccncc1)N1CCC2(CC1)NCc1ccccc1NC2=O | 13%
COCCNC(=O)C(NC(=O)c1ccccc1)C1CCN(C(=O)c2ccccc2OC)CC1 (stereo not drawn) | 6%
COCCCNC(=O)c1sc2nc(C)c(C(=O)Nc3ccc(Cl)cc3)c(-c3ccc(Br)cc3)c2c1N | -9%
Cc1cc(C)n(Cc2ccc(C(=O)N3C[C@@H](Oc4cccnc4)C[C@H]3C(N)=O)o2)n1 | -21%
O=C(CCCc1ccccc1)N1CCCCCC1c1nc(C2CC2)no1 (stereo not drawn) | -16%
CNC(=O)[C@@H]1CN(C(=O)c2sc(C)nc2C)C[C@H]1c1n[nH]c(C)n1 | 24%
Cc1noc(C)c1CCC(=O)N[C@@H]1CCOC[C@H]1Oc1ccccn1 | 12%
C=CCNC(=O)C1CC(c2ccccc2F)=NO1 (stereo not drawn) | 9%
COC[C@@H]1CN(Cc2cc(F)ccc2F)C[C@H]1C(=O)NC1CC1 | -11%
COc1ccc(CC(=O)Nc2ccc3ncnc(N4CCCCC4)c3c2)c(Cl)c1 | -22%
CCCN(c1ccccc1CC)S(=O)(=O)c1ccc2c(c1)CC(C)N2C(=O)C1CC1 (stereo not drawn) | 8.9µM*
O=C(C1CC1)N1CCCN(C(=O)C2(c3ccccc3)CC2)c2ccccc21 | i
CCOc1ccccc1NC(=O)N1CCCN(S(C)(=O)=O)C(c2ccccc2)CC(=O)NCC1 (stereo not drawn) | -19%
